± gives the standard deviation of the averaged measurements. Of roughly 6,500 targets only a part is listed; those with the largest changes were picked by preference.
Compound: Nc1ncnc2c1ncn2[C@@H]1O[C@H](COP(=O)(O)OP(=O)(O)OP(=O)(O)O)[C@@H](O)[C@H]1O [adenosine triphosphate]
Test: NP40-soluble protein abundance relative to vehicle (solubility fold change) (ratio); higher = more soluble protein in presence of ATP
In short: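 Across three independent experiments, values are fold changes against the detergent-processed vehicle for each replicate, based on vsn-normalised intensities. The samples were Jurkat crude lysate treated with eight concentrations (0.1 to 10 mM) for 10 min at room temperature and then 3 min at 37 °C. Lysate was solubilised with 0.8% NP40 and benzonase, ultracentrifuged, and the supernatant analysed by TMT-labelled LC-MS/MS.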

Sequence of UniProt P04350 (P04350 whole entry, one chain of several): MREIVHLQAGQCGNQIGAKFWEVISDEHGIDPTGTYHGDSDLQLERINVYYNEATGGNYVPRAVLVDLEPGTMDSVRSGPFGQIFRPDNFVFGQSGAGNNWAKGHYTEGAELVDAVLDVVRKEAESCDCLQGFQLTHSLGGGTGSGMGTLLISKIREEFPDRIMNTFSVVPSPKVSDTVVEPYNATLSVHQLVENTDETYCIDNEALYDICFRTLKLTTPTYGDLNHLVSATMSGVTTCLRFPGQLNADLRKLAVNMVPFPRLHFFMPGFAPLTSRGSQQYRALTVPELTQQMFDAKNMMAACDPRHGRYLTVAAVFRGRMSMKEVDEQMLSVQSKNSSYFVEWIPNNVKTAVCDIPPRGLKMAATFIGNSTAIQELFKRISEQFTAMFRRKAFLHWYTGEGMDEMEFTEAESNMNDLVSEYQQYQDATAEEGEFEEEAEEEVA
Sequence of UniProt O15379 (O15379 whole entry): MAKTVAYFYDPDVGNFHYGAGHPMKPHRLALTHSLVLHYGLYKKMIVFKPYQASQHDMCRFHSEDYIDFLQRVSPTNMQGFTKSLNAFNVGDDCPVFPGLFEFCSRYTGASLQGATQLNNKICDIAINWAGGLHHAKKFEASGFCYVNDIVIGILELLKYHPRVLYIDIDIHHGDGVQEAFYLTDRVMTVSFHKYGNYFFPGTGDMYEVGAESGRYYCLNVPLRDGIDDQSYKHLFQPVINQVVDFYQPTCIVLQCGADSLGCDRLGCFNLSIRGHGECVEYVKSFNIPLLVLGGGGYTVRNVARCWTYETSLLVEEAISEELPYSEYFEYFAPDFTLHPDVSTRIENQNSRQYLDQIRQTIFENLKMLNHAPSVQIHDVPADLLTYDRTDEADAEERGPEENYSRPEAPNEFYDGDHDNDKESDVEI
Sequence of UniProt Q9H2U1 (Q9H2U1 whole entry, one chain of several): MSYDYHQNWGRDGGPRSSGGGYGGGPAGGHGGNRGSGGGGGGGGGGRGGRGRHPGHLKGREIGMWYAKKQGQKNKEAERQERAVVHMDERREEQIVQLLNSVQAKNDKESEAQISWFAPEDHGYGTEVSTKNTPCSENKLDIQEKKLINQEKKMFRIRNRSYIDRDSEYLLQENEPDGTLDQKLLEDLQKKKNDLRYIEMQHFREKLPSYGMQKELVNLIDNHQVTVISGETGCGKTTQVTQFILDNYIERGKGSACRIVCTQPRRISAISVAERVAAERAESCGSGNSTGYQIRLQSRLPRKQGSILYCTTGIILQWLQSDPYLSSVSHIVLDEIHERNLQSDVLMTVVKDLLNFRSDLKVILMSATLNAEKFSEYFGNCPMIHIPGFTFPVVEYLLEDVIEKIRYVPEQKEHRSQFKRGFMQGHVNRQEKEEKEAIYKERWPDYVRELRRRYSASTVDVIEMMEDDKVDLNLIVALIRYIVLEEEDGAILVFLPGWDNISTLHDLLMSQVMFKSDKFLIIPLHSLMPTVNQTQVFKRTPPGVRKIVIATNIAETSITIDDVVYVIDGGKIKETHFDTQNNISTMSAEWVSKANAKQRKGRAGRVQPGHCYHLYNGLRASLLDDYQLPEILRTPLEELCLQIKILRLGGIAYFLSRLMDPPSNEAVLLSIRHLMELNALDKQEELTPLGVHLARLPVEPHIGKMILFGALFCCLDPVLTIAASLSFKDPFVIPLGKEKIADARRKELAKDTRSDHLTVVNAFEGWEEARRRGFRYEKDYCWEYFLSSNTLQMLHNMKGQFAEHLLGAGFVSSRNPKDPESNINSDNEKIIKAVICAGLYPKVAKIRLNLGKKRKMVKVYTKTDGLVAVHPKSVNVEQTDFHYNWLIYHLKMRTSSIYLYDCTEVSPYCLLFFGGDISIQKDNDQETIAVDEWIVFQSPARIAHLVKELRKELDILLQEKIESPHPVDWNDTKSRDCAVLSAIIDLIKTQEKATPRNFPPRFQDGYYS
Sequence of UniProt Q9NR46 (Q9NR46 whole entry, one chain of several): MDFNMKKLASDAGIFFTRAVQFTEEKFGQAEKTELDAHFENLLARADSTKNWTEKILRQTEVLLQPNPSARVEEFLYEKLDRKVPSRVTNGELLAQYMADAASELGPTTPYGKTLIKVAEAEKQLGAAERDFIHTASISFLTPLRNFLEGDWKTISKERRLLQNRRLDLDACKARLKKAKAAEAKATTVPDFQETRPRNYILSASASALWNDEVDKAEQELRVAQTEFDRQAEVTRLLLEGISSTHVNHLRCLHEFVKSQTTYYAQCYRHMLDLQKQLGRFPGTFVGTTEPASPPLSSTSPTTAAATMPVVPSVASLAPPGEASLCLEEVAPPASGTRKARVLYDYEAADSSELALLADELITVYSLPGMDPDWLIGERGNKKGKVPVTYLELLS
Sequence of UniProt P78537 (P78537 whole entry, one chain of several): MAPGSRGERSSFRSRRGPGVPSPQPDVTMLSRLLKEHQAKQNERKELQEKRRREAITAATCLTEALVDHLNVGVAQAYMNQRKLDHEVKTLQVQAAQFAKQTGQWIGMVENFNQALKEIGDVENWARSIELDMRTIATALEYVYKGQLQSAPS
Sequence of UniProt Q9NWH9 (Q9NWH9 whole entry, one chain of several): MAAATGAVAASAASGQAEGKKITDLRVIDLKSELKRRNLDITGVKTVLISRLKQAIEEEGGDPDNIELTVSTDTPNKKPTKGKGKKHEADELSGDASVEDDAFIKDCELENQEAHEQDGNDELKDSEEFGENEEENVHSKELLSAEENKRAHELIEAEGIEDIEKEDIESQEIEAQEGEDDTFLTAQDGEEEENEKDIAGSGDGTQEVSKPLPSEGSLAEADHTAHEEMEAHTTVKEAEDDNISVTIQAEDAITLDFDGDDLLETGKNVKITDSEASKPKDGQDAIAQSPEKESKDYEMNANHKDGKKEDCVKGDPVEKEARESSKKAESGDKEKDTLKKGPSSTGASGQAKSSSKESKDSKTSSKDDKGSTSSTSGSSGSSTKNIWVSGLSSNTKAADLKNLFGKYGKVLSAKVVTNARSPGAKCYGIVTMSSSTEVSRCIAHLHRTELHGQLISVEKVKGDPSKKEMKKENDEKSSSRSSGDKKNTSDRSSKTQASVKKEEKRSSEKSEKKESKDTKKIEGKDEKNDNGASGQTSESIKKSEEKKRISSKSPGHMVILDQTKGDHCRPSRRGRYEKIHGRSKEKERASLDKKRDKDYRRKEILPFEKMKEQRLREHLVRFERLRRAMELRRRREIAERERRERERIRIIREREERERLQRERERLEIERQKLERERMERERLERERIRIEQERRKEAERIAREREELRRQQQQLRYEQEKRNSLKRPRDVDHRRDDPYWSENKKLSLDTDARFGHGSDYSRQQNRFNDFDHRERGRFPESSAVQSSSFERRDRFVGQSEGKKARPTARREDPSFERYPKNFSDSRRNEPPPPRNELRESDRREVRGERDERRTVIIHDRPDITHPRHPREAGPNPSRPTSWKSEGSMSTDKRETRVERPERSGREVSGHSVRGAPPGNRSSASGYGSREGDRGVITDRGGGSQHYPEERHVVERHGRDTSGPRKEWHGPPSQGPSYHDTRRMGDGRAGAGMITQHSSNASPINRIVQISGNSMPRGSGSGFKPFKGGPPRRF
Sequence of UniProt Q5TC12 (Q5TC12 whole entry, one chain of several): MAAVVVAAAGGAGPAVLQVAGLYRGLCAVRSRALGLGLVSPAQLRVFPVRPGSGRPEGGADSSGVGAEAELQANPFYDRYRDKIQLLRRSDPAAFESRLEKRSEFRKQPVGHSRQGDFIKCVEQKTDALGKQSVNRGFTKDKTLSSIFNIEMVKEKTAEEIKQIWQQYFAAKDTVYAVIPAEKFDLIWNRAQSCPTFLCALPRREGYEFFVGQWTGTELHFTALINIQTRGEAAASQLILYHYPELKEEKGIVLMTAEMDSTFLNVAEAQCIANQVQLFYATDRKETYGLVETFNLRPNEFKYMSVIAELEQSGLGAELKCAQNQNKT
Sequence of UniProt Q9H9Q2 (Q9H9Q2 whole entry, one chain of several): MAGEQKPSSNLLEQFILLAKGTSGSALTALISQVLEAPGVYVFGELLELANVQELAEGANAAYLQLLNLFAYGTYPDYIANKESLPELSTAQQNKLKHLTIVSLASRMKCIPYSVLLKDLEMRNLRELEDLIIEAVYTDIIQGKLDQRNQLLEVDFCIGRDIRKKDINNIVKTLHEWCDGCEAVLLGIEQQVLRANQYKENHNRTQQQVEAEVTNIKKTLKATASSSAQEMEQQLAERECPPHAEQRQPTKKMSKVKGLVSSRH
Sequence of UniProt Q12857 (Q12857 whole entry, one chain of several): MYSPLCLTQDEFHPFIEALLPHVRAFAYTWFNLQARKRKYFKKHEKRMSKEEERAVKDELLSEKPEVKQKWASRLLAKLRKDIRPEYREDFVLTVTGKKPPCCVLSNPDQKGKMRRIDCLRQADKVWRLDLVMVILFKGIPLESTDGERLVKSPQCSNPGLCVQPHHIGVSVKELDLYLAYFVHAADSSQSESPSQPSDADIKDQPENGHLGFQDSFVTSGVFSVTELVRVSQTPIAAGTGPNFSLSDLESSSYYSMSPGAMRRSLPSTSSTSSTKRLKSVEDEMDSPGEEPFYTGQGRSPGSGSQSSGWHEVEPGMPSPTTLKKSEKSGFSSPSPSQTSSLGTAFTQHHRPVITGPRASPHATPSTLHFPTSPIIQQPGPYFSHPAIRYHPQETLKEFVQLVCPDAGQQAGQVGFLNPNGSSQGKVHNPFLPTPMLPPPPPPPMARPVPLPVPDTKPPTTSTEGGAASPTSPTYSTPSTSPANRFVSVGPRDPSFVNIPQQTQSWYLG
Sequence of UniProt Q9NZ72 (Q9NZ72 whole entry, one chain of several): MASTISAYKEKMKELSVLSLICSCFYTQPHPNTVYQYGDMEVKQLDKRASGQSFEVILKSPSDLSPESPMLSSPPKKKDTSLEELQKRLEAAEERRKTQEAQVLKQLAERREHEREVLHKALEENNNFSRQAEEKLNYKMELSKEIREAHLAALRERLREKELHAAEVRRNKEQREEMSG
Sequence of UniProt O15392 (O15392 whole entry): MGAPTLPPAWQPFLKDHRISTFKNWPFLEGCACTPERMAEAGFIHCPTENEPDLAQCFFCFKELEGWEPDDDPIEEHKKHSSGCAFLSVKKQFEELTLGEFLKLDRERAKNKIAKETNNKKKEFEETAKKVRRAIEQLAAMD

Target	NP40-soluble protein abundance (concentration: 1mM)	NP40-soluble protein abundance (concentration: 2mM)	NP40-soluble protein abundance (concentration: 4mM)	NP40-soluble protein abundance (concentration: 6mM)	NP40-soluble protein abundance (concentration: 8mM)	NP40-soluble protein abundance (concentration: 10mM)
A0A087X176|Q6ZRP7 (UniProt Q6ZRP7)	0.958 ± 0.057	0.983 ± 0.011	0.961 ± 0.028	0.99 ± 0.029	0.953 ± 0.026	0.96 ± 0.037
A2ABJ5|O75955|A0A140T9R1 (UniProt O75955)	1.03 ± 0.047	0.948 ± 0.029	0.926 ± 0.012	0.925 ± 0.11	0.931 ± 0.071	0.916 ± 0.052
E9PEN0|Q8WYH8|Q8WYH8-2 (UniProt Q8WYH8)	1.15 ± 0.2	1.3 ± 0.29	1.36 ± 0.18	1.5 ± 0.16	1.85 ± 0.6	1.86 ± 0.39
HMGN4 (UniProt O00479)	0.97 ± 0.35	1.27 ± 0.44	1.22 ± 0.47	1.67 ± 0.86	1.63 ± 0.72	2.97 ± 2.3
H7C5F5|Q9H2U1|Q9H2U1-2 (UniProt Q9H2U1)	0.963 ± 0.068	0.979 ± 0.08	0.987 ± 0.073	1.01 ± 0.1	1.03 ± 0.088	1.02 ± 0.1
B4DEN4|E7EV05|E9PFU9|Q8WV99|Q8WV99-2 (UniProt Q8WV99)	0.955 ± 0.084	0.953 ± 0.046	0.943 ± 0.059	0.958 ± 0.066	0.91 ± 0.037	0.902 ± 0.062
M0R042|P04350 (UniProt P04350)	1.01 ± 0.089	0.962 ± 0.037	1.02 ± 0.034	0.934 ± 0.058	1.02 ± 0.018	0.955 ± 0.071
A0A0J9YW36|Q9NZ72|Q9NZ72-2 (UniProt Q9NZ72)	1.03 ± 0.25	1.21 ± 0.52	0.979 ± 0.12	1.18 ± 0.36	0.945 ± 0.1	0.863 ± 0.05
E9PL53|J3KND1 (UniProt Q96ER3)	0.966 ± 0.034	0.9715 ± 0.0057	0.951 ± 0.013	0.997 ± 0.019	0.9485 ± 0.0047	0.925 ± 0.011
UniProt O15379|O15379-2	1 ± 0.019	0.9928 ± 0.0062	0.985 ± 0.04	0.994 ± 0.053	1.04 ± 0.044	1.03 ± 0.065
UniProt O15392|O15392-2	0.961 ± 0.1	2.09 ± 1.6	1.13 ± 0.09	1.23 ± 0.031	1.26 ± 0.092	1.31 ± 0.16
XYLB (UniProt O75191)	1 ± 0.053	0.986 ± 0.062	0.984 ± 0.097	0.965 ± 0.069	0.99 ± 0.075	0.967 ± 0.053
DYNC1LI2 (UniProt O43237)	0.947 ± 0.049	0.939 ± 0.049	0.905 ± 0.047	0.959 ± 0.14	0.92 ± 0.075	0.932 ± 0.032
A0A0G2JPT5|O75943|O75943-2 (UniProt O75943)	1.49 ± 0.28	1.59 ± 0.3	1.62 ± 0.32	1.7 ± 0.33	1.69 ± 0.28	1.65 ± 0.33
K7EK70|Q49A26 (UniProt Q49A26)	1.18 ± 0.095	1.25 ± 0.1	1.38 ± 0.1	1.45 ± 0.083	1.57 ± 0.16	1.76 ± 0.081
B1AKN5|B1AKN7|B1AKN8|Q12857|Q12857-3|Q12857-4|B1AKN6|S4R3K4|Q12857-2 (UniProt Q12857)	1.22 ± 0.072	1.08 ± 0.11	1.12 ± 0.081	1.21 ± 0.13	0.995 ± 0.072	1.13 ± 0.033
J3KTE4|J3QR09|P84098 (UniProt P84098)	1.01 ± 0.053	1 ± 0.027	0.968 ± 0.07	0.966 ± 0.043	0.908 ± 0.057	1.05 ± 0.094
H0YLE6|Q9NWH9|H0YNF3 (UniProt Q9NWH9)	0.961 ± 0.054	0.988 ± 0.027	0.993 ± 0.038	1.11 ± 0.059	1.08 ± 0.032	1.13 ± 0.033
J3KQ34|Q9H9Q2 (UniProt Q9H9Q2)	0.89 ± 0.097	0.87 ± 0.04	0.855 ± 0.072	0.873 ± 0.093	0.878 ± 0.032	0.77 ± 0.1
K7EIY6|Q9BV68-2 (UniProt Q9BV68)	1 ± 0.15	0.967 ± 0.095	0.991 ± 0.11	1 ± 0.1	0.969 ± 0.034	0.92 ± 0.11
B7ZC38|Q9NR46 (UniProt Q9NR46)	0.993 ± 0.015	0.977 ± 0.029	0.98 ± 0.033	0.981 ± 0.021	0.988 ± 0.056	0.936 ± 0.039
G8JLQ3|P78537|P78537-2 (UniProt P78537)	0.965 ± 0.12	0.88 ± 0.076	0.834 ± 0.1	0.861 ± 0.12	0.816 ± 0.032	0.702 ± 0.15
PDXK (UniProt O00764)	1.02 ± 0.12	0.987 ± 0.058	1.01 ± 0.066	0.935 ± 0.14	0.989 ± 0.058	0.981 ± 0.051
J3KTL2|Q07955 (UniProt Q07955)	1.41 ± 0.16	1.53 ± 0.14	1.7 ± 0.11	1.93 ± 0.19	1.89 ± 0.097	1.98 ± 0.093
UniProt O00560|O00560-2	0.95 ± 0.073	0.946 ± 0.041	0.937 ± 0.04	0.896 ± 0.077	0.9459 ± 0.0062	0.957 ± 0.031
UniProt O14662-2|O14662-4|O14662-5	0.98 ± 0.066	0.94 ± 0.042	0.993 ± 0.044	0.974 ± 0.037	0.983 ± 0.034	0.921 ± 0.068
E9PJA7|Q9NYF8|Q9NYF8-2|Q9NYF8-3 (UniProt Q9NYF8)	1.31 ± 0.092	1.41 ± 0.056	1.54 ± 0.086	1.7 ± 0.11	1.65 ± 0.07	1.7 ± 0.06
UniProt O00567	1.04 ± 0.038	1.1 ± 0.033	1.24 ± 0.02	1.38 ± 0.06	1.68 ± 0.064	2.11 ± 0.2
I3L448|Q5TC12 (UniProt Q5TC12)	0.982 ± 0.049	0.985 ± 0.028	0.983 ± 0.046	0.998 ± 0.04	0.96 ± 0.04	0.952 ± 0.022
C9J381|P20839|P20839-2|P20839-3|P20839-4|P20839-5|P20839-6|P20839-7 (UniProt P20839)	0.999 ± 0.049	0.9672 ± 0.0062	0.933 ± 0.018	0.695 ± 0.051	0.61 ± 0.018	0.581 ± 0.033

Source: the supplement of paper PMC6411743
